The full list was thinned out, with hits kept by preference.
IDE exosite inh – exo-site inhibitors of human insulin-degrading enzyme | purified IDE, FL-6b probe fluorescence polarization; active compounds read low | actives 6.3% (n = 17,000) | P14735 | z-score at 20 µM;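 active = z-score of -3 or lower, meaning strong loss of probe binding signal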;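 also: His-tagged human IDE residues 42-1019 made in E. coli with 30 nM FL-6b probe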
Target sequence (P14735 42-1019 limits assumed): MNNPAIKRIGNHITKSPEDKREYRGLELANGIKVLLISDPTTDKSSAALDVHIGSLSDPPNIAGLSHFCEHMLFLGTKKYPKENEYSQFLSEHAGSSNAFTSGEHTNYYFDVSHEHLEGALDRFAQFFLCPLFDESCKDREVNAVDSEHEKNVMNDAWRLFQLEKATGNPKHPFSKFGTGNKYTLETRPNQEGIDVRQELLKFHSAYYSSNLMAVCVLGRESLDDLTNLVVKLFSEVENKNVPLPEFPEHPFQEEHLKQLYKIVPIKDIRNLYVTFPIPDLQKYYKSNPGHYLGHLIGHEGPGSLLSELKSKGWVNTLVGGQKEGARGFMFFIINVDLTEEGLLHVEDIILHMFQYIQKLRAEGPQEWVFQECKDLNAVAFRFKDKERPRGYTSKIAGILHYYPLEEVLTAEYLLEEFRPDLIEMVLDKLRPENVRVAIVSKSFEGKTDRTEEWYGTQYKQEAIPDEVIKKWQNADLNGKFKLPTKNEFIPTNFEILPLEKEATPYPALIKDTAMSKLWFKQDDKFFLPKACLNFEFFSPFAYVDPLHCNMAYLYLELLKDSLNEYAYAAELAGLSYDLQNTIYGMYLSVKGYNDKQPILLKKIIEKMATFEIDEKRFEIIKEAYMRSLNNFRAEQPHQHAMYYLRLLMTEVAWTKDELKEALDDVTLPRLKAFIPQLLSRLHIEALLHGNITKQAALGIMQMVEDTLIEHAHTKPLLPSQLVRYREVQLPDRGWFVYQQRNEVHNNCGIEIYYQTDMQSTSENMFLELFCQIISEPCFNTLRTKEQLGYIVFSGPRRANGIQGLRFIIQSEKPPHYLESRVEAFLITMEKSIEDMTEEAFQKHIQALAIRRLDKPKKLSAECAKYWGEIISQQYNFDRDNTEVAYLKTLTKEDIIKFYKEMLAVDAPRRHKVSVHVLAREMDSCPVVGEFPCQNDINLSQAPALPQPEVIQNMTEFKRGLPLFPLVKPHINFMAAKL
Starred values were filed as active, the others as inactive.

SMILES | IDE exosite inh
CCCC#Cc1ccc([C@@H]2[C@@H](CO)N3C(=O)CN(C(=O)Nc4cc(F)ccc4F)C[C@H]23)cc1 | 4.1
CCS(=O)(=O)N1CCCCN2[C@H](CO)[C@@H](c3ccc(-c4cccc(C#N)c4)cc3)[C@@H]2C1 | 3.4
CC(C)C#Cc1ccc([C@H]2[C@@H](CO)N(C(=O)c3ccccn3)[C@H]2C#N)cc1 | 3.5
O=C(c1ccc(F)cc1)N1CC(=O)N2[C@H](CO)[C@@H](c3ccc(/C=C/c4ccccc4)cc3)[C@@H]2C1 | 0.7
O=C(CN1CCOCC1)N1CCCCN2[C@H](C1)[C@H](c1ccc(C#Cc3ccccc3F)cc1)[C@@H]2CO | -6.1*
COc1cccc(C#Cc2ccc([C@@H]3[C@H]4CN(C(=O)c5ccncc5)CC(=O)N4[C@H]3CO)cc2)c1 | -2.4
CCCNC(=O)Nc1ccc2c(c1)C(=O)N(C)[C@H]1CC[C@H](CC(=O)Nc3cc(F)ccc3F)O[C@@H]1CO2 | 0.59
CCC(=O)N1CC(=O)N2[C@H](CO)[C@@H](c3ccc(-c4ccncc4)cc3)[C@H]2C1 | 1
CCC(=O)N1CC[C@@H]2[C@@H](CO)Nc3ccc(C#Cc4ccccc4F)cc3[C@@H]21 | 0.85
O=C(C[C@@H]1C[C@H]2c3cc(NC(=O)Nc4ccccc4)ccc3O[C@H]2[C@H](CO)O1)NCc1ccccc1 | -0.63
CO[C@@H]1CC[C@H]2CCN(C)C(=O)[C@H](C)CN(C)C(=O)c3cc(C#N)ccc3OC[C@H]1O2 | 0.82
N#C[C@@H]1N[C@H](CO)[C@H]1c1ccc(-c2ccccc2F)cc1 | 2.8
O=C(NC1CCCC1)N1CC(=O)N2[C@H](CO)[C@H](c3ccc(C4=CCCCC4)cc3)[C@@H]2C1 | -2
COc1ccc(NC(=O)N2CC(=O)N3[C@H](C2)[C@@H](c2ccc(C#CCC4CCCC4)cc2)[C@@H]3CO)cc1 | 1.3
Cc1cccc(-c2ccc([C@H]3[C@H]4CN(S(=O)(=O)c5cn(C)cn5)CCCCN4[C@H]3CO)cc2)c1 | 1.4
CC(=O)N1CC(=O)N2[C@H](C1)[C@H](c1ccc(-c3ccncc3)cc1)[C@@H]2CO | 4
C[C@H](CO)N1C[C@H](C)[C@@H](CN(C)C(=O)CCC(F)(F)F)OCc2ccccc2-c2ccccc2C1=O | 0.79
CC(C)C#Cc1ccc([C@@H]2[C@@H](CO)N3CCCCN(C(=O)NC(C)C)C[C@@H]23)cc1 | 1.1
N#C[C@H]1[C@@H](c2ccc(-c3ccccc3F)cc2)[C@H](CO)N1C(=O)C1CC1 | -0.079
N#C[C@@H]1N[C@H](CO)[C@H]1c1ccc(C2=CCCC2)cc1 | 1.6
CN(C)CC(=O)N1CCCCN2[C@@H](CO)[C@@H](c3ccc(-c4cncnc4)cc3)[C@@H]2C1 | 0.079
O=C(CC1CC1)N1CC(=O)N2[C@H](C1)[C@H](c1ccc(C#Cc3ccccc3)cc1)[C@@H]2CO | -16*
Cc1cccc(S(=O)(=O)N2C[C@@H]3[C@H](c4ccccc42)[C@H](CO)N3Cc2ccc3c(c2)OCO3)c1 | 0.73
Cc1ccccc1S(=O)(=O)N1CCCCN2[C@H](CO)[C@@H](c3ccc(-c4cccc(F)c4)cc3)[C@@H]2C1 | -7.3*
Cc1ccc(S(=O)(=O)Nc2ccc3c(c2)CC(=O)N([C@H](C)CO)C[C@H](C)[C@@H](CN(C)S(=O)(=O)c2ccccc2)O3)cc1 | 1.6
SMILES | IDE exosite inh
C[C@@H]1CCCCO[C@@H](CN(C)S(=O)(=O)c2cn(C)cn2)[C@H](C)CN([C@H](C)CO)C(=O)c2cc(NC(=O)Nc3cccc4ccccc34)ccc2O1 | -0.11
COc1ccccc1-c1ccccc1[C@H]1[C@H](C#N)N(C(=O)C2CCC2)[C@H]1CO | -0.85
OC[C@@H]1[C@@H](c2ccc(/C=C/c3ccccc3)cc2)[C@H]2CN(Cc3cccnc3)CCCCN12 | -5.2*
C/C=C/c1ccc([C@H]2[C@H]3CN(C(=O)Cc4cccnc4)CC(=O)N3[C@H]2CO)cc1 | -0.49
CCC(=O)N1CCCCN2[C@H](CO)[C@H](c3ccc(C#Cc4ccccc4)cc3)[C@H]2C1 | -4.7*
CN(C)C(=O)c1cccc(-c2ccc([C@H]3[C@@H](C#N)N(C(=O)C4CC4)[C@@H]3CO)cc2)c1 | 5.5
COc1ccc2c3c(n(C)c2c1)[C@H](CO)N(C(C)=O)CC31CCN(Cc2ccccc2OC)CC1 | -0.41
COc1cccc(-c2ccc([C@H]3[C@H](CO)N4C(=O)CN(C(=O)c5cccnc5)C[C@@H]34)cc2)c1 | -1.9
COc1ccccc1-c1ccc([C@@H]2[C@@H](C#N)N[C@@H]2CO)cc1 | -8.9*
OC[C@@H]1[C@H](c2ccc(-c3ccccc3)cc2)[C@@H]2CN(CCC(F)(F)F)CCCCN12 | 3.5
C[C@@H]1CN([C@H](C)CO)C(=O)c2ccccc2-c2ccccc2CO[C@H]1CN(C)C(=O)Nc1cccc(Cl)c1Cl | -0.57
CCC(=O)N1CC(=O)N2[C@@H](CO)[C@@H](c3ccc(C#Cc4cccc(F)c4)cc3)[C@@H]2C1 | -4.1*
COc1ccccc1NC(=O)N1C[C@@H](O)COC[C@@H]2O[C@H](CC(=O)NCCc3ccncc3)CC[C@H]21 | 0.86
O=C(C1CCC1)N1CC(=O)N2[C@H](CO)[C@H](c3ccc(-c4cccnc4)cc3)[C@H]2C1 | -2.1
CCC(=O)N1[C@@H]2Cn3c(ccc(-c4ccccc4F)c3=O)[C@H]1[C@@H](C(=O)NC1CCC1)[C@@H]2CO | 0.14
O=C(c1cccc(F)c1)N1CC(=O)N2[C@H](CO)[C@@H](c3ccc(C#Cc4ccc(F)cc4)cc3)[C@H]2C1 | 2.1
COc1cccc(C#Cc2ccc([C@H]3[C@@H](CO)N4C(=O)CN(C(C)=O)C[C@@H]34)cc2)c1 | -5.1*
O=C1CN(S(=O)(=O)Cc2ccccc2)C[C@@H]2[C@@H](c3ccc(C#Cc4cccnc4)cc3)[C@@H](CO)N12 | 0.8
CCCNC(=O)N1CC(=O)N2[C@H](C1)[C@H](c1ccc(-c3ccc(C)cc3)cc1)[C@@H]2CO | -3.6*
Cc1cccc(-c2ccc([C@@H]3[C@@H](CO)N4CCCCN(C(=O)c5ccncc5)C[C@H]34)cc2)c1 | -3.1*
COc1ccccc1NC(=O)N1CCCCN2[C@@H](CO)[C@@H](c3ccc(-c4cccc(C)c4)cc3)[C@@H]2C1 | -2.2
O=C(c1cnccn1)N1CC(=O)N2[C@H](C1)[C@@H](c1ccc(-c3cccc(F)c3)cc1)[C@@H]2CO | -4*
OC[C@@H]1[C@@H](c2ccc(C#Cc3ccccc3)cc2)[C@@H]2CN(Cc3cncnc3)CCCCN12 | -6.4*
N#C[C@@H]1[C@H](c2ccc(-c3ccccc3F)cc2)[C@H](CO)N1C(=O)Cc1ccccc1 | -0.019
COc1ccc(-c2ccc([C@@H]3[C@H]4CN(C(=O)Cc5ccccn5)CC(=O)N4[C@H]3CO)cc2)cc1 | -0.28
SMILES | IDE exosite inh
CC(C)C#Cc1ccc([C@@H]2[C@@H](CO)N3C(=O)CN(C(=O)NC4CCCC4)C[C@H]23)cc1 | -1
CN1C(=O)c2cc(NS(C)(=O)=O)ccc2OC[C@@H]2O[C@H](CC(=O)NCc3ccccc3)CC[C@H]21 | -1.1
CS(=O)(=O)N1CC(=O)N2[C@@H](CO)[C@H](c3ccc(C#Cc4cccc(F)c4)cc3)[C@@H]2C1 | -2.9
COCC(=O)N1[C@H](CO)[C@H](c2ccccc2-c2cccc(F)c2)[C@@H]1C#N | 2
CC(=O)NC[C@H]1[C@H](c2ccccc2)[C@@H](CO)N1C(=O)Cc1ccncc1 | 1.6
O=C(c1cnccn1)N1CC(=O)N2[C@H](C1)[C@@H](c1ccc(-c3ccc(F)cc3)cc1)[C@@H]2CO | 4.4
OC[C@H]1[C@@H](c2ccc(-c3ccccc3F)cc2)[C@@H]2CN(Cc3cncnc3)CCCCN12 | -2.7
